# The source made the active and inactive calls.
# Assay: PSAC antagonists in infected red cells, primary screen, cell-based, P. falciparum Indochina, OD700, 2 h (AID 1155);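 note: lysis reports solute entry through the parasite surface anion channel PSAC; channel blockers reduce lysis of infected cells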
# Conditions: P. falciparum Indochina infected erythrocytes, osmotic lysis OD700; higher = more signal, called active from +8 up or from −8 down
row,SMILES,z-score
1,COC(=O)c1c2oc(c1C(=O)OC)C(=O)N[C@H](Cc1ccccc1)Cn1nncc1C1(CCCCC1)NC(=O)N[C@H](CO)CC2,1.58 (inactive)
2,CCOC1=C2C(c3ccc(C)cc3)N(S(=O)(=O)c3ccc(C)cc3)CC2n2c(=O)n(-c3ccccc3)c(=O)n2C1 (stereo not given),1.32 (inactive)
3,C[C@H]1C2[C@H](Cc3ccccc3)NC(=O)[C@]23C(=O)N[C@H](Cc2ccccc2)C(=O)N[C@H](Cc2ccccc2)C(=O)NC/C=C/CCC/C=C/C3[C@@H]2O[C@]12C (stereo not given in full),0.452 (inactive)
4,Cc1ccc(S[C@]2(C(=O)NCCCN(C)C)CC(=O)N(C(C)C)[C@@H]2c2ccc(CO)cc2I)cc1,-0.185 (inactive)
5,O=C1O[C@@H](c2ccccc2)[C@@H](c2ccccc2)N2[C@@H](c3ccc(O)cc3)[C@]3(C(=O)Nc4ccccc43)[C@@H](C(=O)N3CCCCCCC3)[C@H]12,-0.0476 (inactive)
6,COc1ccc(C#Cc2ccc3c(c2)[C@]2(C(=O)N3)[C@H](C(=O)N3CCN(c4ncccn4)CC3)[C@H]3C(=O)O[C@H](c4ccccc4)[C@H](c4ccccc4)N3[C@@H]2c2ccc(O)cc2)cc1,1.59 (inactive)
7,COCCCNC(=O)[C@@]1(C)c2ccccc2C(=O)N(Cc2ccccc2)[C@H]1c1ccc(CO)cc1,0.179 (inactive)
8,C=CCC(OC(C)=O)[C@@H]1[C@@H](N(Cc2cc3ccccc3o2)C(=O)c2cccc3ccccc23)c2cc(OCCCO)ccc2N1C(=O)Cc1ccc(OC)cc1 (stereo not given in full),0.923 (inactive)
9,CC1CC/C=C\[C@H]2OC34C=CCN(c5ccc6ccccc6c5)C(=O)[C@H]3N(CCCCCO)C(=O)[C@@H]4C2C(=O)O1 (stereo not given in full),0.222 (inactive)
10,CN(C)CCCC[C@@H]1NC(=O)[C@@H]2C[C@H](C(=O)NCCCCCN)[C@H](c3ccc(O)cc3)N2C1=O,0.0694 (inactive)
11,CC(=O)n1cc(C(O)C2C=CC3C(=O)N(c4ccccc4)C(=O)C3N2Nc2ccc(C#N)cc2)c2ccccc21 (stereo not given),6.32 (inactive)
12,COc1cc(NN2C(C(O)c3ccccc3)C=CC3C(=O)N(c4ccccc4)C(=O)C32)cc(OC)c1OC (stereo not given),0.0862 (inactive)
13,C/C=C/[C@H](CCn1cc([C@H](O)c2ccccc2)nn1)[Si](C)(C)c1ccc(OC)cc1,0.755 (inactive)
14,C=C(C(=O)CC[C@@H](OC(=O)c1cccnc1)c1ccc(CO)o1)C(C)C,0.0559 (inactive)
15,C=CCC(OC(C)=O)[C@@H]1[C@@H](N(Cc2cc3ccccc3o2)C(=O)c2cccc3ccccc23)c2cc(OCCCO)ccc2N1C(=O)Cc1ccc2ccccc2c1 (stereo not given in full),0.231 (inactive)
16,Cc1ccccc1/C=C/C=O,0.146 (inactive)
17,[N-]=[N+]=NCc1ccccc1C[C@]1(C(=O)NCc2ccccc2)COC(c2ccc(OCCCO)cc2)=N1,24.6 (active)
18,COCCOC(=O)N1C(=O)[C@@]2(c3cc(C#CC4=CCCCC4)ccc31)[C@H](C(=O)N1CCN(c3ncccn3)CC1)[C@H]1C(=O)O[C@H](c3ccccc3)[C@H](c3ccccc3)N1[C@@H]2c1ccc(OCCO)cc1,1.85 (inactive)

row,SMILES,z-score
1,COC(=O)C(CC#Cc1ccc2c(c1)[C@]1(C(=O)N2)[C@H](C(=O)N2CCCCCCC2)[C@H]2C(=O)O[C@H](c3ccccc3)[C@H](c3ccccc3)N2[C@@H]1c1ccccc1OCCO)C(=O)OC,0.918 (inactive)
2,NC(=O)[C@]1(Cc2ccccc2)N=C(c2ccc(OCCCO)cc2)O[C@@H]1c1ccccc1,15.6 (active)
3,CCCCN1CC=CC23O[C@@H]4C=CCCOC(=O)C4[C@H]2C(=O)N(CCCO)[C@@H]3C1=O (stereo not given in full),-1.01 (inactive)
4,C=CC[C@@]1(C(=O)OC)N=C(c2ccc(OCCCO)cc2)O[C@@H]1c1ccccc1CN=[N+]=[N-],18.7 (active)
5,C=CC[C@@]1(C(N)=O)N=C(c2ccc(OCCCO)cc2)O[C@@H]1c1ccccc1N=[N+]=[N-],32.6 (active)
6,Cc1ccc(N2C(=O)c3ccccc3[C@@H](C(=O)NCC(C)C)[C@@H]2c2ccc(CO)cc2)nc1,0.48 (inactive)
7,CN1C(=O)C2C=CC(C(O)c3ccc(Br)cc3)N(Nc3ccccc3)C2C1=O (stereo not given),0.708 (inactive)
8,CCCC[C@@H]1C[C@H]1[C@@H](NC(=O)c1ccccc1)c1ccccc1,0.803 (inactive)
9,CN(C)CCCCCCNC(=O)[C@@H]1C[C@@H]2C(=O)NCC(=O)N2[C@@H]1c1cccc(OCCO)c1,0.109 (inactive)
10,COC(=O)c1c(CC[C@@H](CO)NC(=O)Nc2ncn[nH]2)oc(C(=O)Cc2ccccc2)c1C(=O)OC,0.22 (inactive)
11,COC(=O)[C@@]1(Cc2ccc(F)cc2)[C@H]2c3cc(C(=O)N4CCCC4)n(CCc4ccc(OC)c(Br)c4)c3C[C@H]2CN1C(=O)c1ccccc1,1.5 (inactive)
12,[N-]=[N+]=NCc1ccccc1[C@@H]1OC(c2ccc(OCCCO)cc2)=N[C@]1(Cc1ccccc1N=[N+]=[N-])C(N)=O,2.68 (inactive)
13,C#C[C@H](O[Si](C#CCCCCCC)(C(C)C)C(C)C)c1ccccc1,-0.227 (inactive)
14,CC(=O)NCCCC[C@@H]1NC(=O)[C@@H]2C[C@H](C(=O)NCc3ccc(F)cc3)[C@H](c3ccc(O)cc3)N2C1=O,0.549 (inactive)
15,CC(C)C[C@@H]1NC(=O)[C@@H]2C[C@H](C(=O)NCCCCN(C)C)[C@H](c3ccc(O)cc3)N2C1=O,-0.241 (inactive)
16,COCCOC(=O)N1C(=O)[C@@]2(c3cc(C#Cc4ccc(OC)cc4)ccc31)[C@H](c1ccc(O)cc1)N1[C@H](c3ccccc3)[C@H](c3ccccc3)OC(=O)[C@H]1[C@@H]2C(=O)N1CCN(c2ncccn2)CC1,0.876 (inactive)
17,CCOC(=O)C1=CC[C@@H](c2cccc(Cl)c2)N(S(=O)(=O)c2ccc(C)cc2)[C@H]1c1ccc(C#N)cc1,1.34 (inactive)

# Reference: PubChem BioAssay
